# Source: PubChem (National Center for Advancing Translational Sciences (NCATS))
# Cruzain noTriton: blocks cruzain activity in detergent-free assay. purified cruzain, Z-FR-AMC fluorescence, no detergent. Potency, µM, for the others: max response, negative = inhibition, hits mostly inhibitors. AID 1476. 2.3% of 200,000 active. P25779;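 further: plate controls were enzyme without inhibitor for no effect and buffer without enzyme for full effect; nearly all actives have a fitted effect of over 40% in size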
# Target sequence (P25779 123-467 limits assumed): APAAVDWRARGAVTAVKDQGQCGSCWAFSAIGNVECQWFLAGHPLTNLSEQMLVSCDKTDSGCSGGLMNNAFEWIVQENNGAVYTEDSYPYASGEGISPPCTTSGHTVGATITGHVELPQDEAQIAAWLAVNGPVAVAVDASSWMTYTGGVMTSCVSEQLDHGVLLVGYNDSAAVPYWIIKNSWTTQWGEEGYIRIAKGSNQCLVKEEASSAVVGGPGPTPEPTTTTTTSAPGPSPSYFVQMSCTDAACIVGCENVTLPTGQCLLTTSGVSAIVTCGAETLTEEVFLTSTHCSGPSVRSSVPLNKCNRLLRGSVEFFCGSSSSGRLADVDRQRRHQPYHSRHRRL
#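 Purified cruzain at 1.5 nM, pre-incubated 15 min with compound at room temperature in 100 mM sodium acetate pH 5.5, 5 mM DTT, 0.00005% Triton X-100. Reaction started with 2 uM Z-FR-AMC; AMC fluorescence increase over 60 s gives rate.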
# NS1 function inh: blocks influenza NS1 protein function; Potency, µM (titrated, usually from 46.1 µM), without a hit: at the top dose activity, positive = more growth; 0.4% of 270,000 active; AID 2326; calls by dose curve; further: actives are rising curves; nearly all actives have a fitted effect of over 50% in size
#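 S. cerevisiae expressing influenza A NS1, grown in glucose, washed, then diluted 1:100 into pH 6.0 -URA galactose medium with 23 nl compound. Growth recovery read as OD600; NS1-free strain serves as control.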
# Cruzain inh Det: cruzain (T. cruzi) inhibition with detergent | 0.43% of 200,000 active | AID 1478 | P25779 | Potency, µM, without a hit: max response, negative = inhibition, usual class: inhibitors | purified cruzain, Z-FR-AMC fluorescence, 0.01% Triton;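 further: plate controls were neutral wells for no effect and buffer without enzyme for full effect; nearly all actives have a fitted effect of over 40% in size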
#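 Purified cruzain (1.5 nM final) was preincubated with compounds for 15 min at room temperature in 100 mM sodium acetate pH 5.5, 5 mM DTT, 0.01% Triton X-100. Reaction started with 2 uM Z-FR-AMC; AMC fluorescence change over 60 s gave activity.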
# * = called active by the depositor; ? = inconclusive; · = no result given; ! = not active in a repeat. This is one part of a sample in which hits are shown more often than they occur. Unless noted, the call rests on the fitted dose curve; in most records, active means well fitted curve in the direction sought with a large enough effect; inconclusive means small, poorly fitted or top-dose-only effect, or another doubt; inactive means no such curve, though single readings can be large; an effect the other way counts as inactive or inconclusive. Potency means the concentration at half of the fitted maximal effect.
SMILES,Cruzain noTriton,NS1 function inh,Cruzain inh Det
NCc1ccc(-c2nc3ccccc3o2)cc1,13µM*,-18%,-2%
Cc1cn2c(=O)cc(COC(=O)c3cccc(NC(=O)COc4ccccc4)c3)nc2s1,11%,·,1%
CCOC(=O)CSc1nc2cc(C(=O)NCc3ccco3)ccc2c(=O)n1-c1ccc(F)cc1,10µM*,?,-1%
Cc1ccc(-n2ncc(C(=O)NC3CCCCC3)c2C2CCN(C(=O)OC(C)(C)C)CC2)cc1,8%,·,-1%
COc1cc(C2C(C(=O)Nc3ccccc3)=C(C)Nc3nnnn32)cc(OC)c1OC (stereo not given),-4%,·,-3%
CC(C)(C)C1CCc2c(sc(NC(=O)c3ccco3)c2C(N)=O)C1 (stereo not given),-25%,?,-22%
COc1ccc2nc(SCC(=O)NC3CCCc4ccccc43)[nH]c2c1 (stereo not given),-27%,-12%,14µM*
CC1CCc2c(sc(NC(=O)C3c4ccccc4Oc4ccccc43)c2C#N)C1 (stereo not given),-24%,·,-4%
O=c1cc(-c2ccc(O)c(O)c2)oc2ccccc12,?,·,-24%
Cc1ccc(-c2cc(-c3ccccc3)[nH]c(=S)c2C#N)cc1,16µM*,14%,-9%
COc1ccccc1N/C(=N/c1nc(C)cc(C)n1)NC(C)=O,2%,-4%,3%
CCOC(=O)C1(Cc2cccc(OC)c2)CCCN(C(=O)c2ccc(OC)o2)C1 (stereo not given),·,14%,·
CCCN(CC1CC1)c1nc(C)nc(Nc2c(Cl)cc(Cl)cc2Cl)c1Cl,25µM*!,-17%,-2%
Cc1ccccc1-c1nc(CNC(=O)NC2CCCCC2)c(C)o1,-10%,·,1%
O=C(CNc1ccccc1)N/N=C/c1cn(-c2ccccc2)nc1-c1ccccc1,25µM*,22%,-6%
COc1ccccc1CNC(=O)c1cccc(-c2ccccc2OC)n1,-8%,·,4%
COc1ccc(NC(=O)CNC(=O)Cn2ccc3ccccc3c2=O)cc1OC,0%,·,1%
CCC(=O)Nc1ccc(Cl)c(NC(=S)NC(=O)c2ccco2)c1,-4%,7%,-4%
CCCN(CC(=O)Nc1ccccc1C)CC(=O)Nc1ccc(Br)cc1F,·,-7%,·
O=C1/C(=C\c2ccc(-c3ccccc3Cl)o2)SC(=S)N1CC1CCCO1 (stereo not given),16µM*,10%,-4%
CNS(=O)(=O)c1cc(N(C)S(=O)(=O)c2ccc(C)cc2)c(C)cc1C,·,1%,·
Cc1cc(C)c(S(=O)(=O)ON2C(=O)c3ccccc3C2=O)cc1C,?,-25%,?
Cc1ccc(CNC(=O)c2cc3c(=O)n(Cc4ccco4)ccc3nc2C)cc1,?,·,-7%
N#Cc1cccc(-c2cncnc2NCc2cccs2)c1,9%,·,9%
Cc1ccc(NC(=O)CN2C(=O)CC(c3ccco3)Sc3ccccc32)cc1Cl (stereo not given),-5%,·,-4%
SMILES,Cruzain noTriton,NS1 function inh,Cruzain inh Det
O=C(Cn1c(=O)n(Cc2ccc3c(c2)OCO3)c(=O)c2ccccc21)N1CCCc2ccccc21,32µM*,-16%,-5%
Cc1cc2c([nH]c3ccccc32)c(C)n1,·,2%,·
O=C1C(=O)N(c2nccs2)C(c2ccccc2F)/C1=C(\O)c1ccc2c(c1)OCCO2 (stereo not given),·,13%,·
O=CN/C=C/c1cc(F)cc(F)c1F,9%,·,3%
CCc1ccccc1N(CC(=O)NC(C)(C)CC)C(=O)CCC(=O)Nc1nccs1,·,8%,·
O=C(N/N=C/c1c[nH]c2ccccc12)c1cccc([N+](=O)[O-])c1,1%,14%,-12%
COc1ccc(CNC(=O)c2ccc(Cn3c(=O)c4cccn4c4cccnc43)cc2)c(OC)c1,-6%,·,-1%
CC(=O)Nc1ccc(/C=N/NC(N)=S)cc1,11µM*,·,-17%
CCc1cccc2nc3c(c([Si](C)(C)C)c12)Cn1c-3cccc1=O,17%,·,-11%
O=C(NCc1ccc(Cl)cc1)c1cc2ccc3cccnc3c2[nH]1,25µM*,·,-6%
O=c1c2c(-c3ccccc3)csc2ncn1/N=C/c1c2ccccc2cc2ccccc12,10µM*,-28%,-5%
CN1CCN(c2ccccc2NC(=O)c2ccc(N3CCCCC3)c([N+](=O)[O-])c2)CC1,·,4%,·
Nc1ccc(Nc2nc3ccccc3[nH]2)cc1,·,12%,·
COc1ccc(C(C(=O)NC2CCCCC2)N(Cc2cccs2)C(=O)Cc2c[nH]c3ccccc23)cc1 (stereo not given),-23%,20%,-2%
CCCc1nc2oc3cc(OC)ccc3c(=O)c2c(=O)n1Cc1ccco1,-24%,-35%,-3%
O=C(Nc1nc(-c2ccncc2)cs1)c1ccco1,16µM*,-45%,-12%
O=P1(O)Oc2c(c(-c3ccccc3)cc3ccccc23)-c2c(-c3ccccc3)cc3ccccc3c2O1,?,·,-27%
Cc1ccc(-n2nc3c(c2NC(=O)c2ccc4c(c2)OCO4)CSC3)cc1,16µM*,-7%,0%
CC1CCc2c(sc(NC(=O)CSc3nc4c(c(C(F)(F)F)n3)CCc3ccccc3-4)c2C(N)=O)C1 (stereo not given),10µM*,16%,-2%
CC(C)(C)C1CCc2c(sc(NC(=O)C3c4ccccc4Oc4ccccc43)c2C(N)=O)C1 (stereo not given),10µM*,·,-8%
COc1cccc(C(=O)NCCSc2c(-c3ccc(F)cc3)[nH]c3ccccc23)c1OC,?,·,-4%
COc1ccc(/C=C/C(=O)Nc2cc(C)nn2-c2nc3ccccc3[nH]2)cc1,?,-8%,-29%
Cc1nc(NCc2ccccc2)c2nc(-c3ccccc3)n(CCN3CCOCC3)c2n1,?,·,-5%
O=C(N/N=C/c1cn(-c2ccccc2)nc1-c1cccs1)c1ccccc1F,32µM*,20%,-7%
O=[N+]([O-])c1cccc(/C=N/Nc2nc(N3CCOCC3)nc(N3CCOCC3)n2)c1,-3%,4%,-3%
SMILES,Cruzain noTriton,NS1 function inh,Cruzain inh Det
Cc1c2cnn(CC(=O)N3CCN(c4ccccc4)CC3)c(=O)c2c(C)n1Cc1ccc(F)cc1,4%,·,-2%
O=C(c1cnccn1)N1CCC2(CC1)CN(Cc1ccccc1)C2,6%,·,4%
COc1ccccc1-c1nn2c(-c3ccco3)nnc2s1,?,-58%,-5%
Cc1ccccc1Cn1c2ccccc2c2cnn(CC(=O)NCCCc3ccccc3)c(=O)c21,1%,·,-2%
C(=N\Nc1nc2ccccc2[nH]1)/c1ccccc1,·,-2%,·
COc1cc2c(C#N)c(N3CCc4ccccc4C3)nc(N)c2c(N)n1,13µM*,-49%,-9%
